Reference: PubChem BioAssay AID1159580 (chemical genetic matrix, 2015)
Hit rate of the full screen: of about 5,500 compounds, about 2,000 (36%) were called active. Inconclusive results (about 18%) are left out. Rule as the data show it: active = normalized growth mostly below about 0.91 (no sharp cut-off); inconclusive = no clear call, values can overlap the other calls; inactive = mostly above about 0.92. The list shows a part of the results.

Assay: chemical genetic growth profiling, strain panel (AID 1159580);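 also: tested at 20 µM; growth read once vehicle control cultures reached saturation at 30 °C; 1 = growth at the plate median or of vehicle wells; lower values mean less growth of the strain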
Conditions: S. cerevisiae deletion strains, growth OD

Measured: normalized growth

CC(C)Oc1ccc2c(=O)cc(-c3ccccc3)oc2c1
inactive: locus YAL021C, strain ccr4, active compounds read low 0.956 | locus YAL026C, strain drs2, active compounds read low 0.934 | locus YAL030W, strain snc1, active compounds read low 0.955 | locus YBL061C, strain skt5, active compounds read low 0.929 | locus YBR009C, strain hhf1, active compounds read low 0.952 | locus YBR023C, strain chs3, active compounds read low 0.944 | locus YBR171W, strain sec66, active compounds read low 0.912 | locus YBR229C, strain ROT2, active compounds read low 0.915 | locus YBR231C, strain swc5, active compounds read low 0.937 | locus YBR279W, strain paf1, active compounds read low 0.963 | locus YCL011C, strain gbp2, active compounds read low 0.923 | locus YCL016C, strain dcc1, active compounds read low 0.94 | locus YCL069W, strain vba3, active compounds read low 0.95 | locus YCR088W, strain abp1, active compounds read low 0.933 | locus YDL005C, strain med2, active compounds read low 0.96 | locus YDL035C, strain GPR1, active compounds read low 0.984 | locus YDL040C, strain nat1, active compounds read low 0.953 | locus YDL074C, strain BRE1, active compounds read low 0.871 | locus YDL101C, strain DUN1, active compounds read low 0.938 | locus YDR001C, strain nth1, active compounds read low 0.943 | locus YDR069C, strain doa4, active compounds read low 0.972 | locus YDR150W, strain NUM1, active compounds read low 0.937 | locus YDR159W, strain sac3, active compounds read low 0.919 | locus YDR162C, strain NBP2, active compounds read low 0.953 | locus YDR195W, strain ref2 1.03 | locus YDR297W, strain sur2, active compounds read low 0.95 | locus YDR334W, strain swr1, active compounds read low 0.953 | locus YDR335W, strain msn5, active compounds read low 0.962 | locus YEL037C, strain rad23, active compounds read low 0.953 | locus YEL061C, strain CIN8 (second series), active compounds read low 0.916 | locus YER015W, strain faa2, active compounds read low 0.962 | locus YER016W, strain bim1, active compounds read low 0.956 | locus YER111C, strain swi4, active compounds read low 0.959 | locus YER167W, strain BCK2, active compounds read low 0.925 | locus YFR010W, strain ubp6, active compounds read low 0.936 | locus YGL167C, strain pmr1, active compounds read low 0.946 | locus YGL173C, strain kem1, active compounds read low 0.943 | locus YGL240W, strain doc1, active compounds read low 0.901 | locus YGL248W, strain PDE1, active compounds read low 0.912 | locus YGL253W, strain hxk2, active compounds read low 0.926 | locus YGR078C, strain PAC10, active compounds read low 0.903 | locus YGR135W, strain pre9, active compounds read low 0.907 | locus YGR252W, strain gcn5, active compounds read low 0.827 | locus YHR013C, strain ard1, active compounds read low 0.859 | locus YHR027C, strain rpn1, active compounds read low 0.947 | locus YHR030C, strain SLT2, active compounds read low 0.92 | locus YIL066C, strain RNR3, active compounds read low 0.939 | locus YIL073C, strain SPO22, active compounds read low 0.921 | locus YJL092W, strain hpr5, active compounds read low 0.928 | locus YJL095W, strain BCK1 (second series), active compounds read low 0.948 | locus YJL095W, strain BCK1, active compounds read low 0.888 | locus YJL115W, strain asf1, active compounds read low 0.958 | locus YJL154C, strain vps35, active compounds read low 0.952 | locus YJL164C, strain tpk1, active compounds read low 0.923 | locus YJL187C, strain SWE1 (second series), active compounds read low 0.906 | locus YJL187C, strain SWE1, active compounds read low 0.951 | locus YJR043C, strain POL32, active compounds read low 0.941 | locus YJR075W, strain HOC1, active compounds read low 0.904 | locus YKL160W, strain elf1, active compounds read low 0.913 | locus YKL190W, strain CNB1, active compounds read low 0.945 | locus YKR026C, strain gcn3, active compounds read low 0.934 | locus YKR091W, strain srl3, active compounds read low 0.965 | locus YLL001W, strain dnm1, active compounds read low 0.951 | locus YLL026W, active compounds read low 0.955 | locus YLL041C, strain sdh2, active compounds read low 0.957 | locus YLR027C, strain aat2, active compounds read low 0.957 | locus YLR039C, strain RIC1, active compounds read low 0.815 | locus YLR058C, strain SHM2, active compounds read low 0.915 | locus YLR258W, strain gsy2, active compounds read low 0.948 | locus YLR262C, strain YPT6, active compounds read low 0.861 | locus YLR268W, strain sec22, active compounds read low 0.906 | locus YLR342W, strain FKS1 (second series), active compounds read low 0.911 | locus YLR342W, strain FKS1, active compounds read low 0.916 | locus YLR357W, strain rsc2, active compounds read low 0.869 | locus YLR370C, strain arc18, active compounds read low 0.941 | locus YLR384C, strain iki3, active compounds read low 0.944 | locus YML032C, strain rad52, active compounds read low 0.908 | locus YML120C, strain ndi1, active compounds read low 0.963 | locus YMR058W, strain fet3, active compounds read low 0.916 | locus YMR125W, strain sto1, active compounds read low 0.953 | locus YMR129W, active compounds read low 0.952 | locus YMR231W, strain pep5, active compounds read low 0.969 | locus YMR263W, strain SAP30, active compounds read low 0.893 | locus YMR307W, strain GAS1, active compounds read low 0.791 | locus YNL067W, strain RPL9B, active compounds read low 0.93 | locus YNL128W, strain TEP1, active compounds read low 0.941 | locus YNL209W, strain ssb2, active compounds read low 0.971 | locus YNL233W, strain BNI4, active compounds read low 0.901 | locus YNL248C, strain rpa49, active compounds read low 0.919 | locus YNL322C, strain KRE1 (second series), active compounds read low 0.946 | locus YNR049C, strain mso1, active compounds read low 0.943 | locus YOL012C, strain htz1 1.5 | locus YOR001W, strain rrp6, active compounds read low 0.896 | locus YOR061W, strain CKA2, active compounds read low 0.912 | locus YOR070C, strain gyp1, active compounds read low 0.961 | locus YOR080W, strain dia2, active compounds read low 0.965 | locus YOR083W, strain WHI5, active compounds read low 0.928 | locus YOR106W, strain vam3, active compounds read low 0.917 | locus YOR136W, strain idh2, active compounds read low 0.938 | locus YOR184W, strain ser1, active compounds read low 0.9 | locus YOR265W, strain rbl2, active compounds read low 0.96 | locus YPL078C, strain atp4, active compounds read low 0.905 | locus YPL106C, strain sse1, active compounds read low 0.928 | locus YPL240C, strain hsp82, active compounds read low 0.95 | strain wtn01, active compounds read low 0.909
active: locus YAL013W, strain DEP1, active compounds read low 0.892 | locus YBR021W, strain FUR4, active compounds read low 0.844 | locus YCL029C, strain bik1, active compounds read low 0.88 | locus YCL061C, strain MRC1, active compounds read low 0.918 | locus YDL185W, strain tfp1, active compounds read low 0.423 | locus YDL192W, strain arf1, active compounds read low 0.884 | locus YDR101C, strain arx1, active compounds read low 0.906 | locus YDR137W, strain rgp1, active compounds read low 0.834 | locus YDR318W, strain mcm21, active compounds read low 0.885 | locus YDR388W, active compounds read low 0.876 | locus YDR392W, strain spt3, active compounds read low 0.358 | locus YDR502C, strain sam2, active compounds read low 0.904 | locus YEL003W, strain gim4, active compounds read low 0.887 | locus YEL061C, strain CIN8, active compounds read low 0.923 | locus YER110C, active compounds read low 0.886 | locus YER155C, strain BEM2 (second series), active compounds read low 0.679 | locus YER155C, strain BEM2, active compounds read low 0.85 | locus YGL078C, strain dbp3, active compounds read low 0.815 | locus YGL086W, strain mad1, active compounds read low 0.91 | locus YGL227W, strain vid30, active compounds read low 0.905 | locus YHR079C, strain IRE1 (second series), active compounds read low 0.888 | locus YHR094C, strain hxt1, active compounds read low 0.879 | locus YHR129C, strain ARP1, active compounds read low 0.916 | locus YHR142W, strain chs7, active compounds read low 0.735 | locus YHR200W, strain rpn10, active compounds read low 0.869 | locus YIL125W, strain kgd1, active compounds read low 0.715 | locus YIR030C, strain dcg1, active compounds read low 0.878 | locus YJL129C, strain trk1, active compounds read low 0.815 | locus YJL134W, strain LCB3, active compounds read low 0.909 | locus YJL166W, strain qcr8, active compounds read low 0.893 | locus YJL168C, strain set2, active compounds read low 0.872 | locus YKL009W, strain mrt4, active compounds read low 0.452 | locus YKL068W, active compounds read low 0.797 | locus YKL085W, strain MDH1 (second series), active compounds read low 0.667 | locus YKL085W, strain MDH1, active compounds read low 0.667 | locus YKR001C, strain vps1, active compounds read low 0.83 | locus YLR102C, strain apc9, active compounds read low 0.881 | locus YLR221C, strain rsa3, active compounds read low 0.895 | locus YLR262C, strain YPT6 (second series), active compounds read low 0.821 | locus YLR320W, strain mms22, active compounds read low 0.785 | locus YLR330W, strain CHS5, active compounds read low 0.896 | locus YLR371W, strain rom2, active compounds read low 0.898 | locus YLR418C, strain cdc73, active compounds read low 0.814 | locus YML016C, strain PPZ1, active compounds read low 0.91 | locus YML124C, strain tub3, active compounds read low 0.867 | locus YMR078C, strain ctf18, active compounds read low 0.839 | locus YMR205C, strain PFK2, active compounds read low 0.844 | locus YMR223W, strain ubp8, active compounds read low 0.9 | locus YNL071W, strain lat1, active compounds read low 0.734 | locus YNL250W, strain rad50, active compounds read low 0.767 | locus YNL271C, strain bni1, active compounds read low 0.794 | locus YNL298W, strain CLA4, active compounds read low 0.538 | locus YNL307C, strain MCK1, active compounds read low 0.848 | locus YNR052C, strain pop2, active compounds read low 0.908 | locus YOL147C, strain pex11, active compounds read low 0.872 | locus YOR069W, strain VPS5, active compounds read low 0.925 | locus YOR144C, strain elg1, active compounds read low 0.874 | locus YOR270C, strain vph1, active compounds read low 0.731 | locus YOR290C, strain snf2, active compounds read low 0.797 | locus YOR316C, strain cot1, active compounds read low 0.875 | locus YPL051W, strain arl3, active compounds read low 0.897 | locus YPR119W, strain clb2, active compounds read low 0.856 | locus YPR141C, strain kar3, active compounds read low 0.802 | locus YPR163C, strain tif3, active compounds read low 0.906 | locus YPR167C, strain met16, active compounds read low 0.873
